Assay outcomes: PubChem, The Scripps Research Institute Molecular Screening Center
A selection: hits, their analogues and other compounds. The true share with any hit is near 3.5%.
FBW7 act – human FBW7 E3 ligase activation, primary screen | normalized activity (activation), % at 26.1 µM | 650,000 compounds, 0.13% hits | AlphaScreen FBW7–phospho-cyclin E peptide binding, activator screen; in the data active = normalized activity above about 1.9%;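 note: purified mutant Fbw7 with reduced substrate affinity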
GPR151 ag – activates the human receptor GPR151 | Q8TDV0 | AID 1508602 | activation, % at 11.2 µM | 650,000 compounds, 1% hits | PathHunter beta-arrestin GPR151 cells, luminescence; in the data active = activation above about 4.9%;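 note: 0% = median of compound wells and 100% = cells with positive control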
MITF inh – inhibitors of human MITF; 650,000 compounds, 0.91% hits; O75030; inhibition, % at 2.6 µM; AlphaScreen MITF homodimerization, bead proximity signal; in the data active = inhibition above about 50%;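 note: 0% = vehicle wells with protein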
TEAD-YAP block – TEAD-YAP interaction inhibition; HEK-TIYL cells, TEAD-Gal4/YAP UAS-luciferase luminescence; inhibition, % at 9.12 µM; 640,000 compounds, 1.4% hits; in the data active = inhibition above about 32%;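 note: 0% = median of test compound wells and 100% = reference inhibitor wells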
GPR151 conf act – human GPR151 activation, confirmation screen; shares compounds with GPR151 ag; GPR151 PathHunter beta-arrestin cells, luminescence, 90 min; % of EA-reagent control over plate median; activation, % at 11.2 µM; 6,700 tested, under 10 active; AID 1508609;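 active = mean percent activation across replicates above the confirmation screen cutoff of 4.91%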
GPR119 counter – counter-screen for GPR151 activators: effect on human GPR119; activation, % at 11.2 µM; 6,700 compounds, 0.3% hits; GPR119 PathHunter beta-arrestin cells, luminescence, 90 min; 0 = compound-well median, 100 = enzyme-acceptor control; shares compounds with GPR151 ag; AID 1508611;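 active = mean percent activation in the counterscreen above 29.09%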;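 note: counterscreen on off-target GPR119 to flag nonselective hits from the GPR151 activator screen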
Target sequence (Q8TDV5 whole entry, looked up): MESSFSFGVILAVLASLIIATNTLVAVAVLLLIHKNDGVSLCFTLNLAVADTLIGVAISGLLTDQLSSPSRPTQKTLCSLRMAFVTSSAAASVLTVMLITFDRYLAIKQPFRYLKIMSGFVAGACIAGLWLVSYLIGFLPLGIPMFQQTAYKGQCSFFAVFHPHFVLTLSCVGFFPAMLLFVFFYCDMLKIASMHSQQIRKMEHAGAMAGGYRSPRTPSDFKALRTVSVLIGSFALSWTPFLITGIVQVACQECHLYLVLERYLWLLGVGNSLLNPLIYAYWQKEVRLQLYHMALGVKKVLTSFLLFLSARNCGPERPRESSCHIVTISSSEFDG
* marks the source's active call; other numbers are inactive results; x = no result given.

SMILES	FBW7 act	GPR151 ag	MITF inh	TEAD-YAP block	GPR151 conf act	GPR119 counter
CCN(CC)CCOCCOc1cccc2ccccc12	0	1	1	2	x	x
O=C(COc1ccccc1)NCCc1cn2ccsc2n1	-1	5.0*	4	2	2	12
Cc1cc(NCc2nc3ccccc3[nH]2)nc(-c2ccc(C(=O)NC3CC3)cc2)n1	0	5.1*	10	-11	0	2
CSc1ccc(NC(=O)C2CCCCN2S(=O)(=O)c2ccc(Cl)s2)cc1 (stereo unspecified)	0	-2	13	4	x	x
Cc1cccc(-c2nc(CS(=O)CC(=O)NC(C)c3ccccc3)c(C)o2)c1 (stereo unspecified)	0	7.2*	15	3	0	-1
CCOc1ccc(S(=O)(=O)Nc2ccc(-c3cn4ccccc4n3)cc2)cc1	0	5	-1	0	x	x
COc1cccc(-c2ccnc(-n3ncc(C(=O)NCc4ccccn4)c3C3CC3)n2)c1	0	0	14	14	x	x
Cc1ccc(NC(=O)C2C3C=CC4(O3)C2C(=O)N(CCC2=CCCCC2)C4C(=O)NC2CCCCC2)cc1Cl (stereo unspecified)	0	5.8*	-22	-1	0	-8
COc1ccc(Cl)cc1C(=O)n1nc(C)cc1C	0	9.6*	27	-5	0	0
COc1cccc(C(=O)Nn2c(-c3ccc(Br)cc3)nc3ccccc3c2=O)c1	0	0	8	3	x	x
O=C(CCCn1c2ccccc2c(=O)c2ccccc21)Nc1ccc(Cl)cc1	0	0	-2	-3	x	x
O=C(CN1C(=O)c2cccnc2Oc2ccc(Cl)cc21)NCc1cccs1	0	-1	11	19	x	x
CC(C)CCN1C(=O)CCc2cc(NC(=O)c3ccc4c(c3)OCO4)ccc21	0	5.3*	2	-15	-1	0
O=C(Cn1c(=O)oc2ccccc21)NCc1ccco1	0	5.3*	17	3	-1	0
CCc1cc2c(=O)c(-c3ccc4c(c3)OCCO4)coc2cc1OC(C)C(=O)OC (stereo unspecified)	1	6.8*	4	4	3	-1
CCCc1ccc(OCCCC(=O)Nc2nnc(COC)s2)cc1	0	6.9*	5	-5	0	-4
Cc1ccc(OCC(=O)OCC(=O)c2ccccc2)cc1C	0	10*	-7	-4	0	11
c1cnc2c(CN3CCc4nncn4CC3)cccc2c1	0	-1	-12	10	x	x
CCCCCCc1cc2c(=O)c(-c3nc(C)cs3)coc2cc1OC(C)C(=O)OCC (stereo unspecified)	0	-1	11	6	x	x
O=C(Nc1cccc(-c2nc3ccccc3s2)c1)c1ccc(N2C(=O)CCC2=O)cc1	0	7.4*	2	-2	-1	2
O=C(N/N=C/c1ccccc1Br)c1cccc2cc[nH]c12	0	0	11	-27	x	x
Cc1nnc(SCC(=O)N2CCN(c3ccccc3)CC2)s1	0	6.4*	10	1	1	10
O=C(Nc1cc(C(F)(F)F)ccc1Cl)C1C2CC3OC(=O)C1C3C2 (stereo unspecified)	0	-2	4	-1	x	x
O=C(CCC1=NS(=O)(=O)c2ccccc2N1)Nc1ccccc1	0	6.2*	5	4	0	-4
Cc1ccc(S(=O)(=O)NCc2ccccc2)cc1C(=O)O	0	-2	-6	-4	x	x
SMILES	FBW7 act	GPR151 ag	MITF inh	TEAD-YAP block	GPR151 conf act	GPR119 counter
c1ccc(CN2CCC(Nc3nccc(NC4CC4)n3)CC2)cc1	0	-1	8	1	x	x
O=C(O)c1ccc(CNc2c(N3CCCCC3)c(=O)c2=O)cc1	0	7.5*	1	-6	0	-1
CCN1CCc2c(sc(NC(=O)c3ccc(S(=O)(=O)N4CCCC(C)C4)cc3)c2C(=O)OC)C1 (stereo unspecified)	0	5.3*	8	2	2	15
O=C(Nc1ccc(Cl)cn1)c1ccc(Cl)cc1Cl	0	7.0*	14	15	0	-12
CCOc1ccc(/C=C(\C#N)c2[nH]nc(N)c2C#N)cc1OC	0	5.6*	5	-12	0	-7
Cn1cnnc1-c1ccc(Nc2nccc(-c3cccc(Nc4ccccc4)c3)n2)cc1	1	-2	9	2	x	x
CNC(=O)C1CN(Cc2ccc3c(c2)OCO3)CCN1C(=O)c1ccc(F)c(F)c1 (stereo unspecified)	0	7.2*	3	-2	0	-9
CC(=O)c1cccc(NC(=O)CSc2cccc3cccnc23)c1	0	-1	1	4	x	x
COc1cc(/C=N/Nc2ccc(C)cc2)cc([N+](=O)[O-])c1O	0	-1	4	0	x	x
CCOC(=O)N1CCC(N2C(=O)c3ccc(C(=O)Nc4ccc(F)cc4)cc3C2=O)CC1	0	0	4	6	x	x
CCOc1cccc2sc(N(CCN(C)C)C(=O)c3cc(Cl)ccc3[N+](=O)[O-])nc12	0	7.1*	16	5	1	7
CCOc1cc(/C=C2\N=C(c3cccs3)OC2=O)ccc1OC	0	1	11	6	x	x
COc1cccc(-n2cc(C(=O)Nc3ccccc3Cl)c3ccccc3c2=O)c1	1	-2	6	9	x	x
COc1cc(OC)cc(C(=O)N2CCN(C3CCC(c4ccccc4)CC3)CC2)c1 (stereo unspecified)	1	-1	34	13	x	x
COc1cc(C(=O)/C=C/Nc2ccccc2C)cc(OC)c1OC	0	2	1	-29	x	x
CCC(=O)NC(c1nnc2n1CCN(Cc1ccc(C)c(C)c1)CC2)C(C)C (stereo unspecified)	0	9.8*	-6	13	1	5
C(=C\c1nnc2c3ccccc3ncn12)/c1ccccc1	0	-1	6	12	x	x
COc1cccc(-c2nnc3n2N=C(c2cccc([N+](=O)[O-])c2)CS3)c1	0	13*	-7	16	-1	-9
Cc1ccc(CNC(=O)c2oc(=O)c3ccccc3c2-c2ccc(C)cc2)cc1	0	-2	2	-3	x	x
Cc1cc(C)c(NC(=O)CSc2nc(C)cc(=O)[nH]2)c([N+](=O)[O-])c1	0	8.2*	-1	-11	-1	-11
COc1ccc(CN[C@H]2C[C@H]3C(=O)N[C@H](CC(C)C)C(=O)N3C2)cc1	0	5.1*	6	-5	0	10
COCCCn1c(=O)[nH]c2ncc(-c3ccccc3)nc21	-1	-1	-5	9	x	x
COc1ccc(S(=O)(=O)N2CCN(CCO)CC2)cc1	0	-1	-9	-3	x	x
O=C(COc1ccccc1)Nc1ccccc1C(F)(F)F	0	0	1	-18	x	x
COc1cc(C=O)ccc1Oc1ncccc1[N+](=O)[O-]	0	8.0*	-3	7	1	-5
O=C1CC(=O)Nc2cc(S(=O)(=O)NCC3COc4ccccc4O3)ccc2N1 (stereo unspecified)	0	5.0*	6	5	0	3
